Measurements: the emibetuzumab library of Makowski et al. (2022)
The other results are listed elsewhere or left out. The hit rate among all sequences tested is not known here.

B1: VH:VL chains; a variant is named by its letters at X, in order (parent)
chain 1: QVQLVQSGAEVKKPGASVKVSCKASGYTFTDYXMHWVRQAPGQGLEWMGXVNPNXXXTTYNQKFEGRVTMTTDTSTSTAYMELRSLRSDDTAVYYCARXNXLDXWGQGTTVTVSS
chain 2: DIQMTQSPSSLSASVGDRVTITCSVSSSVSSIYLHWYQQKPGKAPKLLIYSTSNLASGVPSRFSGSGSGTDFTLTISSLQPEDFATYYCQVYSGYPLTFGGGTKVEIK

Variants of: B1
Assay: yeast display scFab, FACS + sequencing
Details: with MET
In short: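 For FACS, yeast displaying a heavy-chain CDR mutant scFab library were labelled with 1 nM HGFR-Fc and anti-Myc (PBSB, 1% milk, 3 h, room temperature), and the top 50% antigen-positive cells were gated. Input and round-3 sorted populations were deep sequenced in two replicates. The binding call was positive for sequences occurring in both antigen-positive samples and negative for sequences occurring only in input.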

| Variant | antigen binding call |
| --- | --- |
| VEGTGAGD | no binding |
| YRKGGAVV | binds |
| YTKRSAVV | no binding |
| YRKGAAVV | binds |
| DAGKGAVV | no binding |
| YTGTSAVV | no binding |
| YAGKNAVV | binds |
| DGGKNAVV | no binding |
| YRARSAVV | binds |
| SEARSAVV | no binding |
| YRARSSVV | binds |
| VTTKSDGY | no binding |
| YATGDDGV | no binding |
| SEGGTDVV | no binding |
| VTGGDSGD | no binding |
| VRTEDDLV | no binding |
| VRTEDSLV | no binding |
| VRTEDDVD | no binding |
| VRTEDSGD | binds |
| VRTEDALV | binds |
| VRTAASGD | no binding |
| VTTEASLD | no binding |
| VAGGDALD | no binding |
| VRTEDALD | binds |

| Variant | antigen binding call |
| --- | --- |
| VRTEDSLD | binds |
| DGGGNDLA chain 1 R87K | no binding |
| VAGTGFWV | no binding |
| AGETGFSA | no binding |
| VRTRSSLD | binds |
| YRAKGALS | binds |
| YKARGALS | binds |
| YRAGGALS | binds |
| YRARGALS | binds |
| DAARGDAV | no binding |
| VEKKDYSA | no binding |
| DEGGTAVA | no binding |
| DAGGAAVS | no binding |
| FRAGGALS | binds |
| YRAKGAGS | binds |
| FTTRSALS | no binding |
| YRAAGAGS | binds |
| YRAKGALF | binds |
| DAGKGALF | no binding |
| YTGEADAS | no binding |
| SAERSAAF | no binding |
| DAGGASSA | no binding |
| SEEEGSGV | no binding |
| YRERGALS | binds |

| Variant | antigen binding call |
| --- | --- |
| YTTGGYLV | no binding |
| YRGGGYLV | binds |
| YRGGDDLV | no binding |
| YEGGGDLV | no binding |
| YRGGDYLV | binds |
| YRGGDYSV | no binding |
| DETEGDVF | no binding |
| VKGEGDVY | no binding |
| VEERDDWF | no binding |
| SRGGAAWA | no binding |
| SRGGSALA | binds |
| SEARSDLA | no binding |
| SAGGGAGD | no binding |
| SRGGGALD | binds |
| SRGKGDAD | no binding |
| SRGKGALD | binds |
| SETGAALD | no binding |
| SEARSALA | binds |
| SRGGDDVA | no binding |
| SEARSSLA | no binding |
| DGGRGDGA | no binding |
| AKTGNDVA | no binding |
| DRAGDSLD | no binding |
| YRAEGALD | binds |

| Variant | antigen binding call |
| --- | --- |
| DRREDALD | binds |
| YRAGDALD | binds |
| DTTGSALD | no binding |
| DRAGDALD | binds |
| DAGAADVV | no binding |
| DRGGDDVD | no binding |
| YATAADAD | no binding |
| YRRRGVAD | binds |
| ARRTDVAD | binds |
| VRRRGAAD | binds |
| YRAGGDAD | binds |
| VGGGGAAD | no binding |
| AARADSAD | no binding |
| AREGDAGD | no binding |
| YTGGNDAD | no binding |
| FERRAFGY | no binding |
| YRRKGDAD | no binding |
| YRRRGDAD | binds |
| YRRRGAAD | binds |
| YRRGGAAD | binds |
| AAARNFLF chain 1 V68I | no binding |
| SEARSSAS | no binding |
| DEGGTDSF | no binding |
| VKGASDVV | no binding |

| Variant | antigen binding call |
| --- | --- |
| DTGGGAGA | no binding |
| YKGRGYVA | no binding |
| VRGRGFAA | no binding |
| YKGRGYAA | binds |
| YRGRGYAA | binds |
| VRGTGYAS | no binding |
| VRGRGYAA | binds |
| YRGKGYAA | binds |
| VTTRAASV | no binding |
| SREEGFSV | no binding |
| YRAGGYAA | binds |
| YGGRGAVA | binds |
| YGGGGAVA | no binding |
| YEGRGDVA | no binding |
| VRGRGDLA | binds |
| VRAGGDLA | no binding |
| VTGRGDLA | no binding |
| YRGRGVAA | binds |
| SETKGDVY | no binding |
| DREEGFSV | no binding |
| AAGGDYVF | no binding |
| VTEGDAGD | no binding |
| YERRGSWS | no binding |
| YRRRGAWS | binds |

| Variant | antigen binding call |
| --- | --- |
| VERRGSWS | no binding |
| YRRRGYSS | binds |
| YRRGGAWS | binds |
| YAKADYSS | no binding |
| YRRRGSWS | binds |
| VTRGDVWV | no binding |
| VTGTGDVV | no binding |
| SEGTGAGV | no binding |
| SKRRGSLS | binds |
| YRRRGAAS | binds |
| SKERGDLV | no binding |
| SKTKSDGS | no binding |
| YRRRGSLS | binds |
| YRRRGSSS | binds |
| VETEGAGA | no binding |
| SREAADGV | no binding |
| AETTDSWV | no binding |
| FGATSVSF | no binding |
| SARTDFWF | no binding |
| ARAETDVY | no binding |
| DARGGSSS | no binding |
| YRRRSSSS | binds |
| YRRRGSVS | binds |
| YRRRGALS | binds |

| Variant | antigen binding call |
| --- | --- |
| YRRRGSAS | binds |
| VTEENDGY | no binding |
| FAEGDDVY | no binding |
| ATTKSDVA | no binding |
| YARETDGA | no binding |
| DAGAADGA | no binding |
| YRRRGSGS | binds |
| YRRRGASS | binds |
| DAEATDVA | no binding |
| YRAKGSGD | binds |
| YKEKGAVD | no binding |
| YRAGTSGD | binds |
| VAEKGAGD | no binding |
| YREKGAGD | binds |
| YRAKGAGD | binds |
| DGGEGVVY | no binding |
| AKRGAFAD | no binding |
| VGGKNSVD | no binding |
| VKGRADAD | no binding |
| YAAGASVD | no binding |
| YRAGASGD | binds |
| YRRKGAGD | binds |
| YRAGSSGD | binds |
| VKEADDVA | no binding |

| Variant | antigen binding call |
| --- | --- |
| DAEGGSLD | no binding |
| YRERSSLD | binds |
| YREGGSLD | binds |
| YREGGSVD | binds |
| VTEGGSVD | no binding |
| YRGRTSLD | binds |
| VTTKSDVF | no binding |
| AETKGDVY | no binding |
| SAGEGDGV | no binding |
| AKKRGAWS | binds |
| AERRGSWS | no binding |
| YARGADGS | no binding |
| FAKRGAWS | no binding |
| YKRGAAWS | binds |
| YKTRSAWS chain 1 M48I | no binding |
| VKEKGAWV | no binding |
| VKKRGAWS | binds |
| AAKRGSWV | no binding |
| FKKRGAWS | binds |
| VKEKGAWS | no binding |
| FKTEGFVS | no binding |
| DATGGDVF | no binding |
| YERTTDLS | no binding |
| VGGTSDGD | no binding |

| Variant | antigen binding call |
| --- | --- |
| VTEEGDWV | no binding |
| ATKGAAVA | no binding |
| YKKRGAWS | binds |
| YEKGGAWS | no binding |
| VTTKSAGV | no binding |
| DAEATSLV | no binding |
| YRRGSSAA | binds |
| YRRGGSAA | binds |
| VTGEDDVD | no binding |
| VAARGDAA | no binding |
| VKARGAAV | binds |
| VKARGSAV | binds |
| VKAGDAAV | no binding |
| VEEEGSAV | no binding |
| VKAGGDAV | no binding |
| VAARGAAV | no binding |
| VKARGSAF | binds |
| VKGRASAF | no binding |
| SGREGDSA | no binding |
